Experimental findings from PubChem BioAssay (NCATS) are described below.

Results filed as inconclusive are left out. Active and inactive are the calls of the source. Calls follow the shape of the dose curve; as a rule, active = well fitted inhibition curve with a large enough effect; inconclusive = small, poorly fitted or top-dose-only effect; inactive = flat fitted curve, though single readings scatter.

For the experiment, the target named is Aldehyde dehydrogenase, mitochondrial (Homo sapiens) (UniProt P05091). Nature of the experiment: qHTS for Inhibitors of the Aldehyde Dehydrogenase Family (ALDH2) Primary screen (AID 2061308).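 Also: plate controls were vehicle for no effect and reference inhibitor for full effect; nearly all actives have a fitted effect of over 55% in size.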 Conditions: ALDH2 enzyme inhibition qHTS, 1536-well; series mostly up to 56 µM; activity change, negative = inhibition: at the top concentration. For orientation: In qHTS, concentration-response curves come from the screen itself.
Turning to `COc1cnc(-c2ccc(Cn3c(CC(C)(C)C(=O)O)c(SC(C)(C)C)c4cc(OC[C@@H]5Cc6ccccc6N5C(C)=O)ccc43)cc2)nc1`, the “activity change, negative = inhibition” value was 4.69% (inactive).
As to `O=C(COC(=O)CNC(=O)c1ccccc1)Nc1cc(C(F)(F)F)ccc1Cl`, the “activity change, negative = inhibition” value is 0.297% (inactive).
Same read-out and setting: the same measure for `O=S(=O)(c1ccc(Br)cc1)N1CCN(S(=O)(=O)c2ccc3c(c2)OCCO3)CC1`: 15.8% (inactive); for `COc1ccc(-c2ccc3ncnc(NCc4nc(C)cs4)c3c2)cc1OC`: -2.66% (inactive); for `C(=C/c1cccs1)/c1ccncc1`: 18.7% (inactive).
As for `Oc1cccc2cc(N3CCCC3)cnc12`, the “activity change, negative = inhibition” value was -11.7% (inactive).
Regarding `COc1ccc(C2=Nn3c(nnc3-c3ccccc3C(F)(F)F)SC2)cc1OC1CCOC1` (stereo not given), the “activity change, negative = inhibition” value was 3.24% (inactive).
Turning to `COc1cc(O)c(C(CC(=O)N2CCCC(C)(C)C2)c2ccc3c(c2)OCO3)c(OC)c1` (stereo not given), the “activity change, negative = inhibition” value was 2.66% (inactive).
As to `CN(c1cccc2cccnc12)S(=O)(=O)c1ccccc1`, the “activity change, negative = inhibition” value is -0.559% (inactive).
In the case of `Cc1ccc(C(=O)NC2CCN(C#N)CC2)cc1`, the “activity change, negative = inhibition” value is 0.544% (inactive).
As to `O=S(=O)(NCC1CN(S(=O)(=O)c2ccc3c(c2)OCCO3)C1)c1c(F)cccc1F`, the “activity change, negative = inhibition” value is 9.21% (inactive).
Turning to `CC(=O)c1ccc(N2CCN(S(=O)(=O)c3ccc4c(c3)C(=O)OC4)CC2)cc1`, the “activity change, negative = inhibition” value was 1.99% (inactive).
For `O=C(Cc1ccc2ccccc2c1)Nc1ccc(S(=O)(=O)Nc2nccs2)cc1`, the “activity change, negative = inhibition” value is 1.77% (inactive).
Consider `Cc1cccc(S(=O)(=O)Nc2cnccc2C(=O)Nc2nc(-c3ccccc3)cs2)c1`, for which the “activity change, negative = inhibition” value is -1.63% (inactive).
Turning to `Cc1ccc(-c2ccc(=O)n(CC(=O)N(C)C(C)c3ccco3)n2)cc1` (stereo not given), the “activity change, negative = inhibition” value was -3.05% (inactive).
Still for that read-out and setting: under `Cc1cc(NC(=O)Nc2nnc(-c3ccncc3)s2)ccc1Cl` stands -11.8% (inactive).
Turning to `COc1cccc(C2=Nn3c(nnc3-c3ccccc3OC)SC2)c1`, the “activity change, negative = inhibition” value is 9.06% (inactive).
Consider `Cn1nnnc1Sc1ncnc2scc(-c3ccsc3)c12`, for which the “activity change, negative = inhibition” value is 8.13% (inactive).
Regarding `CN(CCc1cnc[nH]1)c1ncnc2ccc(-c3ccc4c(c3)OCO4)cc12`, the “activity change, negative = inhibition” value is 13.6% (inactive).
On to `O=c1[nH]ccc2nc(-c3ccc(CN4CCC(c5nc(-c6ccccn6)n[nH]5)CC4)cc3)c(-c3ccccc3)cc12`, for which the “activity change, negative = inhibition” value is -29.1% (inactive).
As to `COc1ccc(C2=Nn3c(nnc3-c3ccccc3F)SC2)cc1OCC1CC1`, the “activity change, negative = inhibition” value is 15% (inactive).
Same read-out and setting: under `COc1ccc(C2c3c(nc(Cc4ccccc4)[nH]c3=O)Oc3ccc4ccccc4c32)cc1OC` (stereo not given) stands 6.97% (inactive).
Regarding `NC(=O)C1CCN(c2nc(-c3cccc(F)c3)cs2)CC1`, the “activity change, negative = inhibition” value was 13.9% (inactive).
Regarding `Cc1cc(C)nc(NC(=S)N2CCN(c3ncccc3C#N)CC2)c1`, the “activity change, negative = inhibition” value was 1.82% (inactive).
In the case of `Cc1ccc(OCCn2c(CCNC(=O)c3ccccc3F)nc3ccccc32)cc1`, the “activity change, negative = inhibition” value was -1.1% (inactive).
With `Cc1ccc(S(=O)(=O)Nc2ccccc2C(=O)Nc2ccc(-c3ccccc3)nc2)cc1`, the “activity change, negative = inhibition” value is 0.142% (inactive).
On the same count and under the same terms, the same measure for `O=C(c1ccccc1)N(C(=O)c1ccccc1)c1ncnc2c1C(c1ccccc1)c1c(ccc3ccccc13)O2` (stereo not given): -1.98% (inactive); for `O=c1c2ccc([N+](=O)[O-])cc2nc2sc(Nc3ccc4c(c3)CCC4)nn12`: 2.88% (inactive).
As to `Cc1cc(C)nc(NC(=S)N2CCN(c3ccccn3)CC2)c1`, the Potency result was “inactive”.
Turning to `CC(C)(C)OC(=O)Cc1nnc(C(C(=O)OCc2ccccc2)c2ccccc2)o1` (stereo not given), the “activity change, negative = inhibition” value was -1.33% (inactive).
With `Cc1c(C(=O)NCC2CCCO2)[nH]c2c1C(=O)CC(c1ccco1)C2` (stereo not given), the “activity change, negative = inhibition” value is -9.62% (inactive).
In the case of `CC(=O)NC1CCN(c2nc(-c3ccc(Br)cc3)cs2)CC1`, the “activity change, negative = inhibition” value is -6.76% (inactive).
For the compound `O=C1CCc2cc(S(=O)(=O)Nc3cccc(-c4ccccc4)c3)ccc2N1`, the “activity change, negative = inhibition” value is -9.34% (inactive).
In the case of `Brc1ccccc1-c1nc(NCc2ccc(-c3cccnc3)cc2)c2ccccc2n1`, the “activity change, negative = inhibition” value is 0.62% (inactive).
With `Cc1ccc(OCCn2c(CCNC(=O)c3cccc(C)c3)nc3ccccc32)cc1`, the “activity change, negative = inhibition” value was -4.56% (inactive).
Turning to `COc1cc(-c2nc(Nc3ccc(F)c(F)c3)c3ccccc3n2)c(F)cn1`, the “activity change, negative = inhibition” value is 8.35% (inactive).
On to `COc1ccc(S(=O)(=O)N2CCN(S(=O)(=O)c3ccc(OC)cc3)CC2)cc1`, for which the Potency entry was “inactive”.
On to `c1nc(NCC2CCCCC2)c2cc(-c3ccc4c(c3)OCO4)ccc2n1`, for which the “activity change, negative = inhibition” value is 0.491% (inactive).
As for `COc1ccc(CCc2nc3c(C)c(-c4c(C)noc4C)c(C)cc3n2CCN2CCOCC2)cc1`, the “activity change, negative = inhibition” value was 7.04% (inactive).
Regarding `COc1cccc(C2N=C(Nc3nc4ccccc4o3)NC3=C2C(=O)CCC3)c1` (stereo not given), the “activity change, negative = inhibition” value was -8.59% (inactive).
